Test results: PubChem BioAssay (NCATS)
Inconclusive results are not listed. Calls of active or inactive are those of the source. Unless noted, calls come from the whole dose curve; as a rule, active = well fitted curve in the direction sought with a large enough effect; inconclusive = small, poorly fitted or top-dose-only effect, or another doubt; inactive = no such curve, though single readings can be large; an effect the other way counts as inactive or inconclusive.

Tests used:
[1] = qHTS drug screen for cell cycle checkpoint inhibitors in PARPi-resistant BRCA-mutant ovarian cancer cell lines. (AID 1963452; calls by dose curve); conditions: PEO1/OlaR viability, CellTiter-Glo luminescence, 96 h, stronger effect = lower value
How it was run: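 PEO1, PEO4 and PEO1/OlaR ovarian cancer cells, 600 per well, exposed 96 h at 37C to a dilution series. Viability read by CellTiter-Glo luminescence, normalized to DMSO and empty wells; activity summarized as Z-AUC.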

[2] = qHTS profiling for inhibitors of Plasmodium falciparum proliferation (AID 504749); note: nearly all actives have a fitted effect of over 60% in size; note: potency is the fitted concentration of half-maximal effect;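 for activity, negative = inhibition: 0% = DMSO vehicle and full inhibition = artemisinin control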; conditions: P. falciparum in erythrocytes, SYBR Green DNA, 72 h
How it was run: (§1)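 P. falciparum-infected erythrocytes (0.3% parasitemia, 2.5% hematocrit) incubated with compound 72 h at 37 C, 5% CO2. Parasite DNA detected by SYBR Green after lysis, overnight at room temperature; normalised to 0.29 uM artemisinin and DMSO.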

3D7 = assay: as above; conditions: P. falciparum in erythrocytes, SYBR Green DNA, 72 h; series mostly up to 28.7 µM
How it was run: as §1

AS120 = assay: as above; conditions: P. falciparum in erythrocytes, SYBR Green DNA, 72 h; series mostly up to 28.7 µM
How it was run: as §1

C2A = assay: as above; conditions: P. falciparum in erythrocytes, SYBR Green DNA, 72 h; series mostly up to 28.7 µM
How it was run: as §1

CP185 = assay: as above; conditions: P. falciparum in erythrocytes, SYBR Green DNA, 72 h; series mostly up to 28.7 µM
How it was run: as §1

[3] = molecular target: Cytochrome P450 2D6 (Homo sapiens) (UniProt P10635); assay: qHTS for inhibitors of CYP2D6 against the NCATS DSHEA and TCM libraries (AID 1919972); conditions: CYP2D6 enzymatic inhibition, luminescence qHTS; series mostly up to 34.1 µM; note: % is set by controls: 0 for no effect and ±100 for the full control effect
Sequence of Cytochrome P450 2D6 (Homo sapiens) (P10635 whole entry, looked up): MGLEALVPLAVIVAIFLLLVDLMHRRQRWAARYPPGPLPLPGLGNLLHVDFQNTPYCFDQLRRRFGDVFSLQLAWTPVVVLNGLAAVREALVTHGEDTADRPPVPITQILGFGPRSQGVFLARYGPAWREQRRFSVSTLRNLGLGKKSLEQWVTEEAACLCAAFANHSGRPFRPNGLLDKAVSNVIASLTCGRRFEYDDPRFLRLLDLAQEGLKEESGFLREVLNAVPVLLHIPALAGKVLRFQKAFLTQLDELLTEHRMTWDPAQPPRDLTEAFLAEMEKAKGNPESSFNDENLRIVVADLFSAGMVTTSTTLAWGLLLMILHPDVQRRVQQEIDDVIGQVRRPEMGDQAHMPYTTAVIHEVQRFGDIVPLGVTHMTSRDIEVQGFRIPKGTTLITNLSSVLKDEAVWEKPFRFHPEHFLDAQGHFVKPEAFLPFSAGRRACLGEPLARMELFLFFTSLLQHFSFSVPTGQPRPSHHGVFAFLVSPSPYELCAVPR
How it was run: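 Luminescent P450-Glo read-out of CYP2D6 turnover of a luciferin substrate after NADPH-driven reaction of 30-45 min at room temperature. Compounds were first preincubated 15 min with enzyme at titrated concentrations; quinidine was the intraplate control.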

[4] = molecular target: Cytochrome P450 2C9 (Homo sapiens) (UniProt P11712); assay: qHTS for inhibitors of CYP2C9 against the NCATS DSHEA and TCM libraries (AID 1919973); conditions: recombinant CYP2C9 enzyme activity, luminescence; series mostly up to 34.1 µM;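 note: luminogenic pro-luciferin CYP2C9 substrate turned into luciferin with NADPH regeneration; % is set by controls: 0 for no effect and ±100 for the full control effect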
Sequence of Cytochrome P450 2C9 (Homo sapiens) (P11712 whole entry, looked up, canonical isoform): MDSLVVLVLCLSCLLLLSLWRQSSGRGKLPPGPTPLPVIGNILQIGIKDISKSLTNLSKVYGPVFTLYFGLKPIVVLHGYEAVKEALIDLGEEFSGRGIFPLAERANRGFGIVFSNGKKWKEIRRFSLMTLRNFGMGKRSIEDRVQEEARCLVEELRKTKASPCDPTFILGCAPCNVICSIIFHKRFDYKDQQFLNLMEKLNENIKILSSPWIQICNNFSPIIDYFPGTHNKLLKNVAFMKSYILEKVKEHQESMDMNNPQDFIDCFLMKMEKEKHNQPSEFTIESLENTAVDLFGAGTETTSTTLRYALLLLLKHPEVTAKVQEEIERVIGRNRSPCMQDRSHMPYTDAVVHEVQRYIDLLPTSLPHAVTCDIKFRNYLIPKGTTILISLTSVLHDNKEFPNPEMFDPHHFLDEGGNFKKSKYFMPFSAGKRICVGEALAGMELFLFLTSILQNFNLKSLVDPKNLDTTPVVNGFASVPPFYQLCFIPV
How it was run: (§2)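 Read-out is luminescence after P450-Glo detection (30 min, RT). Before that: 15 min compound–enzyme preincubation, then 30-45 min reaction with 1x NADPH regeneration solution, substrate concentration isoform-specific.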

[5] = molecular target: Cytochrome P450 2C19 (Homo sapiens) (UniProt P33261); assay: qHTS for inhibitors of CYP2C19 against the NCATS DSHEA and TCM libraries (AID 1919974); conditions: CYP2C19 enzyme inhibition, luminescence qHTS; series mostly up to 34.1 µM;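 note: luminescence from luciferin released by CYP2C19 oxidation of a pro-luciferin substrate; % is set by controls: 0 for no effect and ±100 for the full control effect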
Sequence of Cytochrome P450 2C19 (Homo sapiens) (P33261 whole entry, looked up): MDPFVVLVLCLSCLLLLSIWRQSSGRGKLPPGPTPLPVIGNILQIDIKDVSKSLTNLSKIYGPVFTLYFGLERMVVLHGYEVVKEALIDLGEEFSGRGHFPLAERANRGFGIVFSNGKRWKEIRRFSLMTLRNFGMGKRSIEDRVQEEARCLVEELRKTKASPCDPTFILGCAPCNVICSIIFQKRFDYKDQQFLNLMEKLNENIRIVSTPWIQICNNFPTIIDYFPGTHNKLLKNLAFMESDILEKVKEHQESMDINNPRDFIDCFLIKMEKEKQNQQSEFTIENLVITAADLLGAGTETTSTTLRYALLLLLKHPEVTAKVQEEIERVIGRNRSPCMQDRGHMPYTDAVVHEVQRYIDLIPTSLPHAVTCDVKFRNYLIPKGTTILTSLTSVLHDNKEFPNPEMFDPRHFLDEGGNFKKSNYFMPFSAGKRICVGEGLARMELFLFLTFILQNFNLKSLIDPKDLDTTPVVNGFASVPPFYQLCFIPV
How it was run: as §2

[6] = KB-3-1 P-gp reporter qHTS against the NCATS DSHEA and TCM libraries (AID 1919975); conditions: KB-3-1 parental cells, CellTiter-Glo luminescence viability, 72 h; series mostly up to 26.1 µM; note: 0% is about no effect
How it was run: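 KB-3-1 parental line, 1536-well qHTS: cells seeded, ~4 h attachment, pintool compound addition, ~72 h at 37C, then CellTiter-Glo, 30 min RT, luminescence. Concentration-response format.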

[7] = molecular target: Cytochrome P450 1A2 (Homo sapiens) (UniProt P05177); assay: qHTS for inhibitors of CYPIA2 against the NCATS DSHEA and TCM libraries (AID 1919976); conditions: recombinant CYP1A2 enzyme activity, luminescence; series mostly up to 37 µM;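 note: light from luciferin formed by CYP1A2 from a pro-luciferin substrate; % is set by controls: 0 for no effect and ±100 for the full control effect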
Sequence of Cytochrome P450 1A2 (Homo sapiens) (P05177 whole entry, looked up): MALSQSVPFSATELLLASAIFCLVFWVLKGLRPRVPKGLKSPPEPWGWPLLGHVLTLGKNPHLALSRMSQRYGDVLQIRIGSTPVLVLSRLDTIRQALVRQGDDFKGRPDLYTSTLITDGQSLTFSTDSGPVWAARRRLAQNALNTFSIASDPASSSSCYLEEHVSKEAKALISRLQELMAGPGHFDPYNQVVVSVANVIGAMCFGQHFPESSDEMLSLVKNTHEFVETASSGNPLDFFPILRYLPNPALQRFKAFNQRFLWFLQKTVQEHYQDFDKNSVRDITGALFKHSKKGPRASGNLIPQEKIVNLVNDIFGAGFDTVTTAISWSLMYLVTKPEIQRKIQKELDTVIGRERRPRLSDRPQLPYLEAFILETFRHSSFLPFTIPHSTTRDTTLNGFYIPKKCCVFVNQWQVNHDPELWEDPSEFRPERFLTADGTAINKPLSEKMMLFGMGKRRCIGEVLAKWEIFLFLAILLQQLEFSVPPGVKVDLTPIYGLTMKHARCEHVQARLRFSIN
How it was run: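 CYP1A2 + luciferin substrate, 100 mM KPO4-type buffer; cmpd 15 min RT; 1x NADPH regen, 30-45 min RT dark; detection reagent 30 min RT; luminescence. Minus-enzyme wells as background; furafylline intraplate control.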

[8] = qHTS Counterscreen for compound interference against the NCATS DSHEA and TCM libraries (AID 1919978); conditions: firefly luciferase detection reagent interference, luminescence;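 note: compounds preincubated with 1 µM D-luciferin or buffer before detection reagent; % of control where 0% means no effect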
How it was run: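 Compounds, titrated from 19.5 nM to 39.8 uM final, were pinned onto 1 uM D-luciferin or plain 100 mM potassium phosphate. After 15 min at room temperature, luciferin detection reagent was added for 30 min before the luminescence read.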

[9] = Dual reporter qHTS for agonist of Pregnane X Receptor (hPXR) against the NCATS DSHEA and TCM libraries: Fluorescence readout (AID 1920058); conditions: PXR dual reporter cells; series mostly up to 40 µM; note: 0% is about no effect
How it was run: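 HepG2 hPXR-Luc, 2000 cells/well, 5 h attach; cpds ~24 h, 37 °C/5% CO2; CellTiter-Fluor 1 h; fluor. Ex/Em 405/540 nm = viability.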

[10] = molecular target: Nuclear receptor subfamily 1 group I member 2 (Homo sapiens) (UniProt O75469); assay: Dual reporter qHTS for agonist of Pregnane X Receptor (hPXR) against the NCATS DSHEA and TCM libraries: Luminescence readout (AID 1920059); conditions: hPXR dual reporter cells, luciferase luminescence agonist; series mostly up to 40 µM; note: 0% is about no effect
Sequence of Nuclear receptor subfamily 1 group I member 2 (Homo sapiens) (O75469 whole entry, looked up): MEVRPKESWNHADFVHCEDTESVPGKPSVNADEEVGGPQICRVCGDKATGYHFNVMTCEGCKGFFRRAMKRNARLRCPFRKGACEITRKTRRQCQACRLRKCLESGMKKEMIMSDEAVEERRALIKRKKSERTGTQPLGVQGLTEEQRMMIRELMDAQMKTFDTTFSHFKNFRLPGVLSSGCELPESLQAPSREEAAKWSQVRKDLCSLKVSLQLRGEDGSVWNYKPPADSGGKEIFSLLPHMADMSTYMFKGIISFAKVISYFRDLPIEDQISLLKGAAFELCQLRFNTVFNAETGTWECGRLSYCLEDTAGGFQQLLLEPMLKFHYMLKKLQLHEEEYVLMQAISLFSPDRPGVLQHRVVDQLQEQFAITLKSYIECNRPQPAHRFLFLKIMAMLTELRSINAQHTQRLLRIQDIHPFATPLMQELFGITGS
How it was run: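 hPXR-Luc HepG2 cells, 2000/well in 5% charcoal-stripped FBS medium, attached 5 h, then exposed 24 h at 37C to compounds. Viability by CellTiter-Fluor, then luciferase luminescence with ONE-Glo.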

[11] = molecular target: Nuclear receptor subfamily 1 group I member 2 (Homo sapiens) (UniProt O75469); assay: Dual reporter qHTS for antagonist of Pregnane X Receptor (hPXR) against the NCATS DSHEA and TCM libraries: Luminescence Readout (AID 1920060); conditions: hPXR dual reporter cells, luciferase luminescence, antagonist mode; series mostly up to 40 µM;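 note: HepG2 cells carrying hPXR luciferase reporter stimulated with rifampicin at 2 µM; 0% is about no effect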
How it was run: (§3)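 Antagonist mode: rifampicin 2 uM final co-added with compounds to hPXR-LucHepG2 cells for 24 h at 37C. Viability by CellTiter-Fluor, Ex/Em 405/540 nm, 1 h; reporter by ONE-Glo luminescence.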

[12] = Dual reporter qHTS for antagonist of Pregnane X Receptor (hPXR) against the NCATS DSHEA and TCM libraries: Fluorescence Readout (AID 1920061); conditions: PXR dual reporter cells, antagonist mode; series mostly up to 40 µM; note: 0% is about no effect
How it was run: as §3

7G8 = assay: qHTS profiling for inhibitors of Plasmodium falciparum proliferation (AID 504749); note: nearly all actives have a fitted effect of over 60% in size; note: potency is the fitted concentration of half-maximal effect;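 for activity, negative = inhibition: 0% = DMSO vehicle and full inhibition = artemisinin control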; conditions: P. falciparum in erythrocytes, SYBR Green DNA, 72 h; series mostly up to 28.7 µM
How it was run: as §1

AA1029 = assay: as above; conditions: P. falciparum in erythrocytes, SYBR Green DNA, 72 h; series mostly up to 28.7 µM
How it was run: as §1

ATS189 = assay: as above; conditions: P. falciparum in erythrocytes, SYBR Green DNA, 72 h; series mostly up to 28.7 µM
How it was run: as §1

ATS95 = assay: as above; conditions: P. falciparum in erythrocytes, SYBR Green DNA, 72 h; series mostly up to 28.7 µM
How it was run: as §1

[13] = measured here: PEO1 parental Z-AUC
[14] = at 28.7 µM (top of the series), parasite line A
[15] = at 28.7 µM (top of the series), parasite line B

Cc1c(O)cccc1C(=O)N[C@@H](CSc1ccccc1)[C@H](O)CN1C[C@H]2CCCC[C@H]2C[C@H]1C(=O)NC(C)(C)C
-0.979: Z-AUC [1, 13]
inactive: Z-AUC [1] -0.819 | Potency (C2A) | Potency (CP185)
active: Potency ([2]; parasite line B) 7.94 µM | Potency (3D7) 12.6 µM | Potency (AS120) 10 µM
-1.07: Z-AUC ([1]; measured here: PEO4 Z-AUC)

CC12CCC(CC1)C(C)(C)O2
inactive: outcome [3] | outcome [4] | outcome [5] | outcome [6] | outcome [7] | max response [8] -1.5% | outcome [9] | outcome [10] | outcome [11] | outcome [12] | activity, negative = inhibition [2, 14] 9.21% | activity, negative = inhibition [2, 15] -14.4% | Potency (3D7) | Potency (7G8) | Potency (AA1029) | Potency (AS120) | Potency (ATS189) | Potency (ATS95) | Potency (C2A) | Potency (CP185)

COc1ccc2c(c1)C(=O)N(CCc1ccc(S(=O)(=O)NC(=O)NC3CCCCC3)cc1)C(=O)C2(C)C
inactive: activity, negative = inhibition ([2]; at 12.8 µM (top of the series), parasite line A) 4.32% | activity, negative = inhibition ([2]; at 12.8 µM (top of the series), parasite line B) -5.51% | Potency (3D7) | Potency (7G8) | Potency (AA1029) | Potency (AS120) | Potency (ATS189) | Potency (ATS95) | Potency (C2A) | Potency (CP185)

COc1ccccc1O
inactive: activity, negative = inhibition [2, 14] 6.24% | activity, negative = inhibition [2, 15] 17.1% | Potency (3D7) | Potency (7G8) | Potency (AA1029) | Potency (AS120) | Potency (ATS189) | Potency (ATS95) | Potency (C2A) | Potency (CP185)

O=C(O)c1ccccc1O
inactive: outcome [3] | outcome [4] | outcome [5] | outcome [6] | outcome [7] | max response [8] -0.219% | outcome [9] | outcome [10] | outcome [11] | outcome [12] | activity, negative = inhibition [2, 14] 0.135% | activity, negative = inhibition [2, 15] 11.3% | Potency (3D7) | Potency (7G8) | Potency (AA1029) | Potency (AS120) | Potency (ATS189) | Potency (ATS95) | Potency (C2A) | Potency (CP185)

NC(CSCC(=O)O)C(=O)O (configuration not stated)
inactive: activity, negative = inhibition [2, 14] -7.77% | activity, negative = inhibition [2, 15] -0.351% | Potency (3D7) | Potency (7G8) | Potency (AA1029) | Potency (AS120) | Potency (ATS189) | Potency (ATS95) | Potency (C2A) | Potency (CP185)

CC1=C(C/C=C(\C)CCC[C@H](C)CCC[C@H](C)CCCC(C)C)C(=O)c2ccccc2C1=O
inactive: outcome [3] | outcome [6] | max response [8] -2.28% | outcome [9] | outcome [11] | outcome [12]

CCN(CC)CCCC(C)Nc1c2ccc(Cl)cc2nc2ccc(OC)cc12 (configuration not stated)
-1.15: Z-AUC [1, 13]
-1.09: Z-AUC ([1]; measured here: PEO4 Z-AUC)
inactive: Z-AUC [1] -0.243

Cc1ncc(COP(=O)(O)O)c(C=O)c1O
inactive: activity, negative = inhibition [2, 14] -4.1% | activity, negative = inhibition [2, 15] 3.77% | Potency (3D7) | Potency (7G8) | Potency (AA1029) | Potency (AS120) | Potency (ATS189) | Potency (ATS95) | Potency (C2A) | Potency (CP185)
